High-throughput results as filed in PubChem BioAssay.
The list is not random: actives were taken first. Their share in the collection is about 28%.
CYP2C9 inh: human CYP2C9 inhibition; P11712; CYP2C9 Supersomes, luciferin-H conversion, luminescence; inhibition, % at 5 µM; hit rate 20% among 96,000;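 active means blocking of liver enzyme CYP2C9 beyond about 50% at 5 µM, limit read from the data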
CYP2C9 act: activators of human CYP2C9; P11712; recombinant CYP2C9, luciferin-H conversion, luminescence; active compounds read high; factor 1 = untreated enzyme, 0 = blocked; activation factor at 5 µM; hit rate 1.4% among 96,000; AID 1024;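 active means activation factor of 2 or more for CYP2C9 at a 5 µM dose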;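 further: 0 = sulfaphenazole-blocked wells and 1 = vehicle-only wells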
CYP2C19 act: activators of human cytochrome P450 2C19. activation factor at 5 µM. recombinant CYP2C19, luciferin-H EGE luminescence; active compounds read high; 0 = fully inhibited enzyme, 1 = untreated enzyme. 96,000 tested, under 10 active. AID 1025;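 active means activation factor of at least 2 at 5 µM in the primary screen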;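 further: 0 = wells with 2.5 mM tranylcypromine and 1 = vehicle-only wells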
PTK2B oligo ant: antagonists of human Pyk2 oligomerization; z-score (the deposit names both 25 µM and 10 µM); hit rate 0.83% among 99,000; Q293 cells, Pyk2 FERM NanoBiT luminescence; active compounds read low; Q14289;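 active means Z-score of -3 or lower, scaled per plate to the spread of control and sample wells; inactive means z-score above -3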;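 further: negative z-score means lost luminescence so less FERM oligomerization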
Target sequence (Q14289 whole entry, looked up): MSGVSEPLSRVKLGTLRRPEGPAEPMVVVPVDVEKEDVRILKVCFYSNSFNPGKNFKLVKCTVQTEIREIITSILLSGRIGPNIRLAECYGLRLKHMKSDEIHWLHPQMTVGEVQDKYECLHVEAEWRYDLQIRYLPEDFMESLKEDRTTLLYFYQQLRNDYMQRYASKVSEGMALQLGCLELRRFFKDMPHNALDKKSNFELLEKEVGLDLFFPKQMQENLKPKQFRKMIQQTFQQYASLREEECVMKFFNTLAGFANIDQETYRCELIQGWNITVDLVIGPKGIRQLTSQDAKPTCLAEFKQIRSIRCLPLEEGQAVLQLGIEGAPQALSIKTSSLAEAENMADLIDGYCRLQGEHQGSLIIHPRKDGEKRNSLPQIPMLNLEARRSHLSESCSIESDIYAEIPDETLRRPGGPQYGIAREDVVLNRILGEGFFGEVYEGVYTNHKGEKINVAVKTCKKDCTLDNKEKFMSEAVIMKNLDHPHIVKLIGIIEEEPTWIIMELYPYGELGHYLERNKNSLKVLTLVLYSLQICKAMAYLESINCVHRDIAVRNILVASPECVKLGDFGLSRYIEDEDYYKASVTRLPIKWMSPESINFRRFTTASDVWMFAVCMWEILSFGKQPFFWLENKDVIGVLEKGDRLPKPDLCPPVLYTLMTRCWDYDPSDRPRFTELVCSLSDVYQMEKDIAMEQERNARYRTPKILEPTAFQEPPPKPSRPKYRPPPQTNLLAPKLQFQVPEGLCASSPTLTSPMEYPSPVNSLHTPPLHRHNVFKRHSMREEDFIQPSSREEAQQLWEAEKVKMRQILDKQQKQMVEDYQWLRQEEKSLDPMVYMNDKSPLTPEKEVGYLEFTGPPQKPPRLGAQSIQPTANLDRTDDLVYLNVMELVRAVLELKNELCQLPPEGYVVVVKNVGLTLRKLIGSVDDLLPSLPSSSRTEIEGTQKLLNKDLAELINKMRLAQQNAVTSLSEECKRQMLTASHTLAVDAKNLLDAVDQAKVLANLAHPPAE
CYP2C19 inh: inhibitors of human CYP2C19 | hit rate 21% among 96,000 | CYP2C19 Supersomes, luciferin-H EGE luminescence, 30 min | inhibition, % at 5 µM | P33261;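 active means CYP2C19 inhibition above a set limit at 5 µM in the primary screen, cut at about 50% in these data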;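 further: plate controls were negative control wells for no effect and 2.5 mM tranylcypromine positive control for full effect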
* marks the source's active call; other numbers are inactive results; · = not tested or not shown.

SMILES	CYP2C9 inh	CYP2C9 act	CYP2C19 act	PTK2B oligo ant	CYP2C19 inh
c1ccc(Oc2ccc(-c3ccnc4nc(N5CCN(c6ccccc6)CC5)nn34)cc2)cc1	59*	0.4	0.8	0.04	19
CCn1nc(NC(=O)c2ccncc2)c2cc3ccc(C)cc3nc21	60*	0.4	0.4	-2.2	63*
Cc1ccc(C(=O)NCCCn2ccnc2)o1	28	0.7	0.3	-0.35	72*
CCN(CC)c1ccc2cc(C(=O)Nc3ccc(-n4cnnn4)c(OC)c3)c(=O)oc2c1	4	1	1	·	-2
CCOC(=O)COc1ccc(C(=O)NC2CCCCC2)cc1	-202	3*	0.8	-0.28	22
CC(C)(C)NC(=O)CN(C(=O)CS(=O)CC(=O)Nc1ccc(F)cc1)c1ccccc1 (stereo not drawn)	71*	0.3	0.9	-0.53	7
O=C1c2ccccc2C(=O)N1CCSC(=S)N1CCOCC1	24	0.8	0.5	0.64	55*
O=c1ccc(Oc2nc(N3CCCCC3)nc(N3CCCCC3)n2)n[nH]1	-15	1.2	1	-0.54	0
Fc1ccc(Nc2nc(Oc3ccccc3F)nc(N3CCCC3)n2)cc1	39	0.6	1.2	-1.4	-19
CCCC1C(C#N)=C(N)Oc2cc(C)n(C)c(=O)c21 (stereo not drawn)	-13	1.1	1	-1.2	-4
CCCc1cc(=O)[nH]c(SCc2cc(Cl)ccc2OC(F)F)n1	60*	0.4	0.7	-1.1	28
CCOc1ccc2cc(C#N)c(SCC(=O)N3CCC(C)CC3)nc2c1	63*	0.4	0.8	-0.84	22
COc1ccc(-c2cc(-c3ccccc3O)[nH]n2)cc1	47	0.5	0.7	-1	27
CCc1ccc2[nH]c(O)c(N=Nc3nc(-c4ccccc4)cs3)c2c1	12	0.9	0.9	-1.2	12
COc1cc(C(=O)NCCN2CCOCC2)cc(OC)c1OC	-10	1.1	1.1	0.32	-9
CC1=C(C(=O)OC2CCCCC2)C(c2ccc(C)o2)C2=C(CCCC2=O)N1 (stereo not drawn)	60*	0.4	0.6	-0.68	42
Clc1cc(Br)ccc1OCCOCCN1CCOCC1	-2	1	0.2	-0.35	81*
COc1ccc(N2CCN(C(=O)Cc3cccs3)CC2)cc1	34	0.7	0.5	0.62	54*
Clc1ccc(C(c2nnnn2CCc2ccccc2)N2CCSCC2)cc1 (stereo not drawn)	79*	0.2	0.2	-0.88	80*
CN(CC(=O)O)Cc1nc2ccccc2[nH]1	5	1	1	0.61	5
CC(=O)c1ccc(-n2nnnc2SCC(=O)Nc2cccc(NC(=O)c3ccco3)c2)cc1	27	0.7	0.5	-0.4	46
Cc1nc2ccc(NC(=O)N(C(C)C)C(C)C)cc2s1	-1	1	1.1	1.5	-14
COc1ccc(OC)c(-c2cc(C(=O)Nc3cccc(Cl)c3)no2)c1	-117	2.2*	1	-0.62	-4
CCCC(=O)Nc1sc2c(c1C#N)CCCCC2	·	·	·	2.1	·
Cn1c(=O)c2c(ncn2CC(=O)N(Cc2ccccc2)c2ccccn2)n(C)c1=O	17	0.8	0.9	0.08	14
SMILES	CYP2C9 inh	CYP2C9 act	CYP2C19 act	PTK2B oligo ant	CYP2C19 inh
COC(=O)C(C(=O)OC)C(C(C)C)C(C(=O)OC)C(=O)OC	·	·	·	0.14	·
COc1ccccc1C(=O)Nc1ccc2c(c1)nc1n2CCSC1	-97	2*	0.8	0.33	18
CCN(Cc1cc2ccccc2[nH]c1=O)C(=O)c1cccnc1	3	1	1	-0.73	4
Cc1ccc(CCNC(=O)CN2CCN(Cc3ccccc3F)C2=O)cc1	81*	0.2	0.5	0.7	48
COC(=O)CNC(=O)c1ccccc1C	-4	1	1	0.01	-4
O=C(CCc1nc(-c2ccccc2)no1)NCc1cccnc1	51*	0.5	1	-0.06	2
Cc1cc(C)n(-c2nc(SCC(=O)NCC3CCCO3)c3c4c(sc3n2)CCCC4)n1 (stereo not drawn)	85*	0.2	0.4	·	63*
Cc1cc2n(n1)C(c1ccco1)Nc1ccccc1-2 (stereo not drawn)	18	0.8	0.8	-0.22	16
COc1ccc(-n2c(SCCC(=O)O)nnc2-c2ccncc2)cc1	35	0.7	0.8	-0.32	24
CCOc1ccc(Cl)cc1S(=O)(=O)N1CCCC1	-117	2.2*	0.5	-1.2	53*
O=C(Oc1ccccc1)c1cccc(N2C(=O)CCC2=O)c1	51*	0.5	0.3	0.38	66*
COc1ccc(C(=O)OCCNC(=O)c2c(Cl)nc3ccccn23)cc1	45	0.6	0.3	0.02	75*
O=C1CC(c2ccc3c(c2)OCO3)Sc2nc3ccccc3n21 (stereo not drawn)	64*	0.4	0.4	0.6	60*
COc1ccc(CCn2c(SCC(=O)Nc3cc(C)on3)nc3ccccc3c2=O)cc1OC	51*	0.5	0.4	-0.19	64*
O=C(NNS(=O)(=O)c1ccccc1)c1cnn(-c2ccccc2)c1-n1cccc1	47	0.5	0.8	-0.39	24
O=C(COC(=O)C1CC1)Nc1ccc(Oc2ccccc2)cc1	-8	1.1	0.7	-0.85	29
COc1ccc(CCN2C(=O)CC(C(N)=O)SC2=Nc2ccccc2)cc1OC (stereo not drawn)	19	0.8	0.3	0.39	68*
O=C(O)CCn1cc(/C=C/C(=O)c2ccc(Cl)cc2)c(-c2ccc(Br)cc2)n1	·	·	·	-1.3	·
c1coc(CN(Cc2ccco2)c2ncnc3c2oc2ccccc23)c1	·	·	·	-2	·
Cn1nc(C(F)(F)F)c(C(=O)Nc2ccc(F)cc2F)c1Sc1cccc(Cl)c1	36	0.6	0.5	-1.5	54*
O=C(c1cccn2c(=O)c3cc(Br)ccc3nc12)N1CCN(c2ccccn2)CC1	59*	0.4	0.9	-0.25	10
COc1ccc(-c2cc(-c3c(O)c(OC)c4occc4c3OC)[nH]n2)cc1	90*	0.1	0.3	-1.3	70*
Clc1ccc(CSC2=NCCCN2)cc1Cl	-5	1.1	0.9	0.04	10
CC(C)(C)c1ccc(S(=O)(=O)NCc2ccc(C(=O)N3CCOCC3)cc2)cc1	-36	1.4	1	0.16	2
CCOC(=O)C(CSCC(=O)c1ccc(Cl)cc1)NC(=O)OC(C)(C)C (stereo not drawn)	28	0.7	0.4	0.97	60*
N#C/C(=C\Nc1ccccc1O)c1nc2ccccc2o1	·	·	·	-3.4*	·
Cc1cccc(C)c1N1CCN(c2nc(N(C)C)oc(=O)c2C#N)CC1	74*	0.3	0.1	0.07	95*
COc1ccc(N2CCN(C(=O)c3ccc(OCC4CCCO4)cc3)CC2)cc1 (stereo not drawn)	6	0.9	1.2	2.5	-22
